What all share (assay): glycan array binding signal (z-score within array); higher = stronger binding
Settings in all cases: glycan notation: IUPAC condensed, linker removed

For assay [1], the target named is Fuc(a1-3)[Gal(b1-4)]GlcNAc(b1-4)Gal(b1-4)[Fuc(a1-3)]GlcNAc. Put shortly: (§1)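 Arrays were curated from the Consortium for Functional Glycomics database, 3228 in total, and kept only where the protein sequence was available. Binding is expressed as a within-array Z-score. This score was averaged across arrays of the same protein sequence at different concentrations or buffers and across linkers, and negative values can be read as non-binding.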

The next assay concerns the target Gal(a1-2)Gal. Put shortly:
as §1

Another assay concerns the target Gal(b1-2)Gal. Put shortly: as §1
The target in assay [2] is Gal(b1-3)[Fuc(a1-4)]GlcNAc. Put shortly: as §1
Assay [3] addresses Gal(b1-4)GlcNAc(b1-3)Gal(b1-4)[Fuc(a1-3)]GlcNAc(b1-3)Gal(b1-4)[Fuc(a1-3)]GlcNAc. Put shortly:
as §1

The target in a further assay is Gal3S(b1-4)Glc6S. Put shortly: as §1
The target in a further assay is Gal6S(b1-4)Glc6S. Put shortly:
as §1

The target of the next assay is Glc(b1-6)Glc. Put shortly: as §1
Assay [4] addresses GlcNAc(b1-2)Gal(b1-3)GlcNAc. Put shortly:
as §1

The target of a further assay is GlcNAc(b1-3)GalNAc. Put shortly:
as §1

Assay [5] has as its target Neu5Ac(a2-3)Gal(b1-4)GlcNAc(b1-3)Gal(b1-4)[Fuc(a1-3)]GlcNAc. Put shortly:
as §1

Assay [6] concerns the target Neu5Ac(a2-6)Gal(b1-4)GlcNAc. Put shortly: as §1
The target of assay [7] is Neu5Ac(a2-8)Neu5Ac(a2-8)Neu5Ac(a2-8)Neu5Ac(a2-3)[GalNAc(b1-4)]Gal(b1-4)Glc. Put shortly:
as §1

Assay [8] addresses Neu5Ac9Ac(a2-6)Gal(b1-4)GlcNAc. Put shortly: as §1
The target of assay [9] is Neu5Gc(a2-3)Gal(b1-3)[Fuc(a1-4)]GlcNAc. Put shortly:
as §1

This excerpt belongs to a sample that is enriched for the strongest signals.

B1: Onconase (Rana pipiens), P22069 (protein)
chain: QDWLTFQKKHITNTRDVDCDNIMSTNLFHCKDKNTFIYSRPEPVKAICKGIIASKNVLTTSEFYLSDCNVTSRPCKYKLKKSTNKFCVTCENQAPVHFVGVGSC
With B1, the “glycan array binding signal (z-score)” value in [1] was 1.21; with Gal(a1-2)Gal it was 3.22; in the assay with Gal(b1-2)Gal it was 2.63; in [2], -0.553; in assay [3], 2.54; with Gal3S(b1-4)Glc6S, -0.281. Also, the “glycan array binding signal (z-score)” value is 0.598 in the assay with Gal6S(b1-4)Glc6S; 0.027 with Glc(b1-6)Glc; -0.449 in assay [4]; -0.84 with GlcNAc(b1-3)GalNAc; -0.671 in assay [5]; 0.51 in [6]. The “glycan array binding signal (z-score)” value in [7] is 2.71; in assay [8] it was -0.006; in assay [9], 1.6.

These data come from the supplement of paper PMC8728848.
